Measurements from PubChem BioAssay (Tox21).
Results filed as inconclusive are left out. Entries that show only a call come without a potency. The source made the active and inactive calls. Calls come from the whole dose curve; as a rule, active = well fitted inhibition curve with a large enough effect in the repeat runs; inconclusive = weak or mixed curves; inactive = no such curve, though single readings can be large or run the other way.

Target: Cytochrome P450 3A4 (Homo sapiens) (UniProt P08684)
Experiment: Cytochrome P450 Family 3 Subfamily A Member 4 (CYP3A4) small molecule antagonists: luciferase reporter qHTS assay (AID 1671201); note: nearly all actives have a fitted effect of over 50% in size
Conditions: P450-Glo CYP3A4 enzyme, luciferin luminescence, 1 h; series mostly up to 115 µM
Text: National Center for Advancing Translational Sciences [NCATS]
U.S. Environmental Protection Agency [EPA]
National Institutes of Environmental Health Sciences [NIEHS]
National Toxicology Program [NTP]
U.S. Food and Drug Administration [FDA]
Cytochrome P450 (CYP) enzymes are membrane-bound hemeproteins that play a key role in metabolism of drugs and xenobiotics. Evaluation of the effect of chemicals on CYP isozymes is useful to minimize the adverse drug reactions and toxicities in drug development process. Tox21 chemicals were tested for their effect on CYP enzyme activities by using P450-Glo (TM) screening systems (Promega Corporation, Madison, WI). These systems provide a luminescent method containing proluciferin substrates and are converted to luciferin products by CYP isozymes. The luciferin products formed are detected with a luciferin detection reagent, and the amount of light produced is proportional to CYP activity. P450-Glo (TM) CYP3A4 screening system (Catalog. No. V9910) was used to detect the compounds that interfere in CYP3A4 activity. The positive control compound used for CYP3A4 assay is ketoconazole (Sigma-Aldrich, St. Louis, MO).
Tox21 Assay Protocol Summary:
Two ul of enzyme-substrate mix was dispensed into medium binding white/solid 1536-well plates (Greiner Bio-One North America Inc., Monroe, NC) using a BioRaptr Flying Reagent Dispenser (FRD, Beckman Coulter, Brea, CA). Compounds dissolved in DMSO and positive control (ketoconazole) were transferred to the assay plates at 23 nl using a Pintool station (Wako, San Diego, CA). The assay plates were incubated at room temperature for 10 min. Then 2 ul of NADPH regeneration solution was added to each well of the assay plates using an FRD and incubated at room temperature for 1 h. The reaction was stopped by adding 4 ul of detection reagent using an FRD and after 20 min incubation at room temperature the luminescence signal was measured using a ViewLux plate reader (Perkin Elmer, Shelton, CT). Data were expressed as relative luminescence units.
Potency is the fitted concentration of half-maximal effect.

Cytochrome P450 3A4 (Homo sapiens), sequence (P08684 whole entry, looked up): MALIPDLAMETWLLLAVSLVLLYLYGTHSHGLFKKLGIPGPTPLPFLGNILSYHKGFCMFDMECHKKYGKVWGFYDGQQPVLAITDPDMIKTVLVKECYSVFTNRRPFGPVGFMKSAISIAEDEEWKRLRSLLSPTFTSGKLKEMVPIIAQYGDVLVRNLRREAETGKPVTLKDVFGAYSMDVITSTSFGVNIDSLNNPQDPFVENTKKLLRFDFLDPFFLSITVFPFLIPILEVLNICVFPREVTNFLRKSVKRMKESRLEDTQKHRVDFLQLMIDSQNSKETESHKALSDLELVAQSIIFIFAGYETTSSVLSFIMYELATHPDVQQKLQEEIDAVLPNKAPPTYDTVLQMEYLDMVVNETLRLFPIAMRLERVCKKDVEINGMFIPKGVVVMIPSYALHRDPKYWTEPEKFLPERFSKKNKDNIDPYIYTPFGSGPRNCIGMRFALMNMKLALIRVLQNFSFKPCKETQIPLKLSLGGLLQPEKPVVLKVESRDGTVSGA

| Structure (SMILES) | Potency |
| --- | --- |
| CN1COCN(Cc2cnc(Cl)s2)/C1=N\[N+](=O)[O-] | inactive |
| CNC(=O)Oc1ccccc1C(C)C | inactive |
| C=CC(=O)OCCN(C)C | inactive |
| N#CC(Br)(Br)C(N)=O | inactive |
| O=C(Cl)c1ccccc1 | inactive |
| CCNc1nc(Cl)nc(NC(C)(C)C)n1 | inactive |
| C=C1C[C@@H]2[C@H](CC[C@]3(C)C(=O)CC[C@@H]23)[C@@]2(C)C=CC(=O)C=C12 | inactive |
| CCOC(=O)N(C)N=O | inactive |
| COC[C@@H](NC(C)=O)C(=O)NCc1ccccc1 | inactive |
| CCCN1CCC[C@@H]2Cc3nc(N)ncc3C[C@H]21 | inactive |
| O=c1[nH]c2ccccc2n1C1CCNCC1 | inactive |
| C1CN2CCC1CC2 | inactive |
| CN(C)CCN(C)C | inactive |
| CC(C)(O)C(Cl)(Cl)Cl | inactive |
| C[C@]12C=CC(=O)C=C1CC[C@@H]1[C@@H]2CC[C@@]2(C)[C@H]1CC[C@]2(C)O | inactive |
| CNC(=O)NC(O)C(Cl)(Cl)Cl (stereo not given) | inactive |
| CCC(=O)c1ccc(Cl)cc1 | inactive |
| CCC(C(N)=O)N1CCCC1=O (stereo not given) | inactive |
| CC(=NC#N)N(C)Cc1ccc(Cl)nc1 | inactive |
| O=P(O)(O)CN(CP(=O)(O)O)CP(=O)(O)O | inactive |

| Structure (SMILES) | Potency |
| --- | --- |
| COc1cc(CC(C)N)cc(OC)c1OC (stereo not given) | inactive |
| CC1NCCOC1c1ccccc1 (stereo not given) | inactive |
| NNCc1ccccc1 | 32.3 µM (active) |
| [P]#[In] | inactive |
| Cc1cc(OC(=O)N(C)C)nn1C(=O)N(C)C | inactive |
| Cn1c(N)nc2c3cccnc3ccc21 | inactive |
| Cc1ccc(Cl)c(O)c1 | inactive |
| CCOP(=O)(CN(CCO)CCO)OCC | inactive |
| C/C(=N\NC(=O)Nc1cc(F)cc(F)c1)c1ncccc1C(=O)O | inactive |
| CCCCCCC1CCOC1=O (stereo not given) | inactive |
| [O-][Br+2]([O-])O | inactive |
| COP(=O)(OC)O/C(C)=C/C(=O)N(C)C | inactive |
| Nc1c(Cl)c(F)nc(OCC(=O)O)c1Cl | inactive |
| CS(=O)(=O)Cl | inactive |
| CC(C)(C)C(=O)Cl | inactive |
| COC(=O)c1ccccc1CS(=O)(=O)NC(=O)Nc1nc(OC)cc(OC)n1 | inactive |
| ClC(Cl)(Cl)Cl | inactive |
| CNC(=O)O/N=C(/CSC)C(C)(C)C | inactive |
| CC(C)(C)C(=O)C(Cl)Cl | inactive |
| S=C=S | inactive |
